# In the supplement of paper PMC9694430:
# How the values were obtained:
# Test in all cases: thermal shift delta Tm vs DMSO control; higher = stronger stabilization (binding)
# Details in all cases: 12.5 µM; protein concentration 2 µM
# [1] = tested on: LOC_OS01G57100-cb003
# Outline: (§1)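 Thermal shift values come from differential scanning fluorimetry on purified rice kinase domains made in E. coli, with melting temperatures obtained from Boltzmann fits. Samples of 19.5 μl held 2 μM kinase, 100 mM potassium phosphate pH 7.5, 150 mM NaCl, 10% glycerol, 5 × SYPRO Orange and compound in DMSO, and were heated from 25°C to 95°C at 0.05°C/s. Each shift is a triplicate mean relative to the DMSO-only protein sample.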
# [2] = tested on: LOC_OS01G60330-cb001
# Outline: as §1
# [3] = tested on: LOC_OS01G60700-cb002
# Outline: as §1
# [4] = tested on: LOC_OS01G63280-cb003
# Outline: as §1
# [5] = tested on: LOC_OS01G67340-cb003
# Outline: as §1
# [6] = tested on: LOC_OS01G70970-cb002
# Outline: as §1
# [7] = tested on: LOC_OS02G07810-cb001
# Outline: as §1
# [8] = tested on: LOC_OS02G08530-cb003
# Outline: as §1
# [9] = tested on: LOC_OS02G14120-cb001
# Outline: as §1
# [10] = tested on: LOC_OS02G17970-cb001
# Outline: as §1
# [11] = tested on: LOC_OS02G45750-cb003
# Outline: as §1
# [12] = tested on: LOC_OS02G54510-cb004
# Outline: as §1
# [13] = tested on: LOC_OS03G04050-cb001
# Outline: as §1
# [14] = tested on: LOC_OS03G12390-cb001
# Outline: as §1
# [15] = tested on: LOC_OS03G27990-cb004
# Outline: as §1
# [16] = tested on: LOC_OS03G50450-cb001
# Outline: as §1
# [17] = tested on: LOC_OS03G50810-cb003
# Outline: as §1
# [18] = tested on: LOC_OS04G35114-cb001
# Outline: as §1
# [19] = tested on: T1, LOC_OS04G38480-cb003
# T1 sequence (whole entry): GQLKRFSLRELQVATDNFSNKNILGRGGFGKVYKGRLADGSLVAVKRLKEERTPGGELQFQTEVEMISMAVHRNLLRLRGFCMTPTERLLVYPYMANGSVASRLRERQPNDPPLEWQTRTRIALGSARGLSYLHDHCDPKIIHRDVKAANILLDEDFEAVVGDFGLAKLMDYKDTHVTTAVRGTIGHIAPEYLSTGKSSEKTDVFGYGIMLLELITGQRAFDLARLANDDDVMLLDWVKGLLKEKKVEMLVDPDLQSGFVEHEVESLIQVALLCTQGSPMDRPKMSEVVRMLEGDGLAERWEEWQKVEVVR
# Outline: as §1
# [20] = tested on: T2, LOC_OS04G41100-cb001
# T2 sequence (whole entry): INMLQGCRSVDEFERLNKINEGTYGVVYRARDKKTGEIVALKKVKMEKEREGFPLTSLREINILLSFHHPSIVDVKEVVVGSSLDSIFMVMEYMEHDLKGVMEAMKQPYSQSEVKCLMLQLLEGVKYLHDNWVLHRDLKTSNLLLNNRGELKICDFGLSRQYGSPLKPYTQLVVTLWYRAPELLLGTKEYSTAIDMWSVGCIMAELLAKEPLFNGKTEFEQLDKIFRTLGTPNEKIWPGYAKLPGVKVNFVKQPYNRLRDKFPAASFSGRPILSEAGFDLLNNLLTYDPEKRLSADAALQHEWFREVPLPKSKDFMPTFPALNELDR
# Outline: as §1
# 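Also: purified Escherichia coli-expressed rice kinase domain construct.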
Structure (SMILES),thermal shift delta Tm [1] [°C],thermal shift delta Tm [2] [°C],thermal shift delta Tm [3] [°C],thermal shift delta Tm [4] [°C],thermal shift delta Tm [5] [°C],thermal shift delta Tm [6] [°C],thermal shift delta Tm [7] [°C],thermal shift delta Tm [8] [°C],thermal shift delta Tm [9] [°C],thermal shift delta Tm [10] [°C],thermal shift delta Tm [11] [°C],thermal shift delta Tm [12] [°C],thermal shift delta Tm [13] [°C],thermal shift delta Tm [14] [°C],thermal shift delta Tm [15] [°C],thermal shift delta Tm [16] [°C],thermal shift delta Tm [17] [°C],thermal shift delta Tm [18] [°C],thermal shift delta Tm [19] [°C],thermal shift delta Tm [20] [°C]
"Nc1nc2cc(-c3ccc4ncc(C(=O)N5CCOCC5)n4c3)ccc2o1 [Serabelisib (INK-1117,MLN-1117,TAK-117)]",1.55,0.93,0.36,0.07,1.26,1.33,0.05,1.17,2.02,0.23,1.65,0.12,0.57,0.22,0.37,0.93,0.42,1.85,0.6,0.51
C=CC(=O)Nc1ccc(CN2C(=O)N(c3cc(OC)cc(OC)c3)Cc3cnc(Nc4ccc(N5CCN(C)CC5)cc4)nc32)cc1,3.1,0.63,2.43,0.9,0.61,1.17,1.48,1.77,2.28,1.39,1.47,1.08,0.74,0.1,0.49,0.33,0.75,1.29,2.8,0.83
COc1nccc(-c2c(-c3ccc(F)cc3)ncn2C2CCC(O)CC2)n1 (stereo not given),1.45,1.05,0.84,0.44,0.6,0.09,0.67,0.39,-0.37,0.65,0.57,-0.06,0.08,0.08,0.19,0.52,0.48,0.56,1.13,0.51
Oc1c2ccccc2c2c3c(cccc13)N=N2,1.83,9.76,1.18,2.18,6.47,6.02,1.65,3.38,5.57,0.82,8.26,0.51,0.73,5.6,3.39,2.66,2.79,6.42,2.04,1.69
O=C(NOCC(O)CO)c1cc(Br)c(F)c(F)c1Nc1ccc(I)cc1F (stereo not given),2.4,2.2,1.6,1.18,0.03,0.55,2.41,1.08,1.22,2.02,-0.49,-0.06,0.63,0.93,0.15,0.19,0.19,0.09,1.04,3.8
C[C@@H](Nc1cc(F)cc(F)c1)c1cc(C(=O)N(C)C)cc2c(=O)cc(N3CCOCC3)oc12,0.51,1.18,1.09,0.24,0.36,0.08,0.6,0.37,0.3,0.78,-0.34,-0.01,0.03,0,0.1,-0.15,0.15,0.51,1.21,0.16
